Reference: the supplement of paper PMC11732987, “Enantioselective OTUD7B fragment discovery through chemoproteomics screening and high-throughput optimisation” (Communications Chemistry, 2025)

Key:
Assay in all cases: log2 ratio of Biotin-Ahx-Ub-VS probe labelling (fragment/DMSO); higher = less target engagement (more negative = stronger competition), active = hit call of the paper (q ≤ 0.05, log2 ratio ≤ -1)
Conditions in all cases: compound concentration: 200 uM; treatment time: 3 h
USP34 = USP34 (UniProt Q70CQ2)
Procedure, shortened: (§1)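 Triplicate samples of HEK293T lysate, 495 µg each, received fragment at 200 µM or vehicle for 3 h, followed by Biotin-Ahx-Ub-VS (0.5 µM final) for 1 h. After NeutrAvidin enrichment of labelled DUBs and LysC/trypsin digestion, peptides were run by diaPASEF LC-MS/MS. The values are average log2 fragment/vehicle ratios from global-median-normalised Spectronaut label-free quantities, tested by unpaired t-test on proteins having ≥2 unique peptides.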

USP36 = biological target: T1, USP36 (UniProt Q9P275)
T1 sequence (whole entry): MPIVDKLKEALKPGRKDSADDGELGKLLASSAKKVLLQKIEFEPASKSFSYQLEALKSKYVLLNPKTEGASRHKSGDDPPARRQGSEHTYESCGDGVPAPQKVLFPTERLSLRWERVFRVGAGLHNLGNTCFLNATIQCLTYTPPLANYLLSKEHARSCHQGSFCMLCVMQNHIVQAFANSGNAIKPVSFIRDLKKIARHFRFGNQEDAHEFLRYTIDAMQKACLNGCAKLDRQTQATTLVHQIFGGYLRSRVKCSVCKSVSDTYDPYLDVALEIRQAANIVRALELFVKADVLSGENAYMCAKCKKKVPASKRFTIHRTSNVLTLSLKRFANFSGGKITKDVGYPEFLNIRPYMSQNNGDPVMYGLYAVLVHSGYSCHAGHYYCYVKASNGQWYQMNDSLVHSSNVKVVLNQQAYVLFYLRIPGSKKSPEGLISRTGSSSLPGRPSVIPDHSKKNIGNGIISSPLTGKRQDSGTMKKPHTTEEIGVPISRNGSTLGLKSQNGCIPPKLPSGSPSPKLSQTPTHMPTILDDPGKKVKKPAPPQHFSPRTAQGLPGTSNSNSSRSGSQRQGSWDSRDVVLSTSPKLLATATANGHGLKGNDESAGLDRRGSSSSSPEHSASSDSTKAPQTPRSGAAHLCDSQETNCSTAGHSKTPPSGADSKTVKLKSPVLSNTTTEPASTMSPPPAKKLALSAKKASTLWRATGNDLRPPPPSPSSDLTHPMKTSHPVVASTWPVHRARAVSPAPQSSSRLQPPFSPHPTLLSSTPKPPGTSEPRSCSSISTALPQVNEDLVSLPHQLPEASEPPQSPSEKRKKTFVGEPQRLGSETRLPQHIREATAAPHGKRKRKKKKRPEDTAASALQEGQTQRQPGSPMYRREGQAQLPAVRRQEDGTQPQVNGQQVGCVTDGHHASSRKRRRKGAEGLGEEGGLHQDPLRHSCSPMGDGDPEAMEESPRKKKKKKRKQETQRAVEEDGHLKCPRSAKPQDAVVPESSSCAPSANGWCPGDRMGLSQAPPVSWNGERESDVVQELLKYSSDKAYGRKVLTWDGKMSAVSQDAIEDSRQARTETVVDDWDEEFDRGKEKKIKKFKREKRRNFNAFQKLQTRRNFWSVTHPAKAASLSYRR
Procedure, shortened: as §1

USP38 = biological target: T2, USP38 (UniProt Q8NB14)
T2 sequence (whole entry): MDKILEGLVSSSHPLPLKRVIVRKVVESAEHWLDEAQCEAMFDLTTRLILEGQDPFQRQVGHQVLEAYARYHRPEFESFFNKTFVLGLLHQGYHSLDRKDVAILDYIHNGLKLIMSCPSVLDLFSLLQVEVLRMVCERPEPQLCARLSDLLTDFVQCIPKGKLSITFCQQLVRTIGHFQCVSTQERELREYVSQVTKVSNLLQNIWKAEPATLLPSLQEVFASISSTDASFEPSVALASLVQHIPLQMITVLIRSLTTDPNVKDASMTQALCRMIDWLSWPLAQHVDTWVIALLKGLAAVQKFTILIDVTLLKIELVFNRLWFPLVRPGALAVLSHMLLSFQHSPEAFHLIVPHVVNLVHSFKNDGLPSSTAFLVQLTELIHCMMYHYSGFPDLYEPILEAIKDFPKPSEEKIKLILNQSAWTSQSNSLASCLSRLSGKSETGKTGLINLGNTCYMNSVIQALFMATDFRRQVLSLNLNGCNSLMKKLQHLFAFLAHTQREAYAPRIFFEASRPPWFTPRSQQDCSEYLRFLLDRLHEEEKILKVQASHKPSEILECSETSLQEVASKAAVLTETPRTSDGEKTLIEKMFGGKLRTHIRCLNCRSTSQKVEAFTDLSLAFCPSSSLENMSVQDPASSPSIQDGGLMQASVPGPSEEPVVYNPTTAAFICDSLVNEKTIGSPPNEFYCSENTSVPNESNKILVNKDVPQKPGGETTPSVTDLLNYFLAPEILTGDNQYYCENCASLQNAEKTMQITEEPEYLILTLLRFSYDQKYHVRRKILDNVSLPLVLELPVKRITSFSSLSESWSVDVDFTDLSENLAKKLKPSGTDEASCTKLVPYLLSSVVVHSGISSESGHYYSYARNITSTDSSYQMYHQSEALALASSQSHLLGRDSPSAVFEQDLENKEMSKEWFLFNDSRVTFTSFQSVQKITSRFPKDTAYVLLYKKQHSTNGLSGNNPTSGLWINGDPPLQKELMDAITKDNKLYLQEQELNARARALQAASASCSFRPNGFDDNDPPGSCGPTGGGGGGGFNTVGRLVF
Procedure, shortened: as §1

USP39 = biological target: T3, USP39 (UniProt Q53GS9)
T3 sequence (whole entry): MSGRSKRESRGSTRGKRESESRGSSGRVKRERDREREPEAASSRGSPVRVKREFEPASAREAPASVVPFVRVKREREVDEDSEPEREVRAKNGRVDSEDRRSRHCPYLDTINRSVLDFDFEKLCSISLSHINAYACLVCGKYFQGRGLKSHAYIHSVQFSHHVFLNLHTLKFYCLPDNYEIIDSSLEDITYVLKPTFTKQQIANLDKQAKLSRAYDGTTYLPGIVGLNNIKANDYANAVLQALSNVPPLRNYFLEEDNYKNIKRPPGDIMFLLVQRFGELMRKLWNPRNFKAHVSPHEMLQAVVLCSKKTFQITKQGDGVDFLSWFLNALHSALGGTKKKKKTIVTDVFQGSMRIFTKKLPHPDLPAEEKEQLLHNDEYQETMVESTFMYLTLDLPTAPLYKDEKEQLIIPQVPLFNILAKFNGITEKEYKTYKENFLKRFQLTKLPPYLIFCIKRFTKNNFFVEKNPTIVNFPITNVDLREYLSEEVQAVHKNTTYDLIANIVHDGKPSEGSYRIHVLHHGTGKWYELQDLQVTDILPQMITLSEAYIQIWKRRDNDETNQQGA
Procedure, shortened: as §1

USP4 = biological target: T4, USP4 (UniProt Q13107)
T4 sequence (whole entry): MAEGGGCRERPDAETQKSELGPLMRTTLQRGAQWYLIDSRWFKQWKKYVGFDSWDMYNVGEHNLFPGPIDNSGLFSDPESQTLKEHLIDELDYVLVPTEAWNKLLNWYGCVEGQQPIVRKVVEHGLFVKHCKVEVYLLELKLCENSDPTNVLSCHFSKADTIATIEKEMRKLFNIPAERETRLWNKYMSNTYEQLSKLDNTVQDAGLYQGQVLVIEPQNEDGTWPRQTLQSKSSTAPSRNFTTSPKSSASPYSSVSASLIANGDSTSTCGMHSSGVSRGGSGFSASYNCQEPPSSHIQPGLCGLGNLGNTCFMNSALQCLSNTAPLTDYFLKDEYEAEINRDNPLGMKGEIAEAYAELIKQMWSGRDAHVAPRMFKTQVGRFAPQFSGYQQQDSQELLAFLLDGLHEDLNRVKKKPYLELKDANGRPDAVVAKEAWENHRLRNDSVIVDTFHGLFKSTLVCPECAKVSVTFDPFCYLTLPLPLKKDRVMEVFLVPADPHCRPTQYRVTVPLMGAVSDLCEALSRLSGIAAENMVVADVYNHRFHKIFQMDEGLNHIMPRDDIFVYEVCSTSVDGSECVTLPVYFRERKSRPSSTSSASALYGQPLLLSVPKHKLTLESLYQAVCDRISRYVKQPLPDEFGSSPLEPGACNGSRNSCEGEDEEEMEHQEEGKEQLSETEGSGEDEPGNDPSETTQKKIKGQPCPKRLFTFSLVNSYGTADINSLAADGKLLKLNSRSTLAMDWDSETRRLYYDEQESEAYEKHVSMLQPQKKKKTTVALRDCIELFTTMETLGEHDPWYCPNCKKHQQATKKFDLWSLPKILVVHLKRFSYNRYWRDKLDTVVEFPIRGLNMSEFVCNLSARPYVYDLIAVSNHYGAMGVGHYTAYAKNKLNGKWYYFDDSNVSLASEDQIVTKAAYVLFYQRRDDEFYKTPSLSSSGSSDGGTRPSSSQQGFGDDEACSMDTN
Procedure, shortened: as §1

Measured: log2 ratio of Biotin-Ahx-Ub-VS probe labelling

USP34, sequence (Q70CQ2 whole entry, the tested form may be a part): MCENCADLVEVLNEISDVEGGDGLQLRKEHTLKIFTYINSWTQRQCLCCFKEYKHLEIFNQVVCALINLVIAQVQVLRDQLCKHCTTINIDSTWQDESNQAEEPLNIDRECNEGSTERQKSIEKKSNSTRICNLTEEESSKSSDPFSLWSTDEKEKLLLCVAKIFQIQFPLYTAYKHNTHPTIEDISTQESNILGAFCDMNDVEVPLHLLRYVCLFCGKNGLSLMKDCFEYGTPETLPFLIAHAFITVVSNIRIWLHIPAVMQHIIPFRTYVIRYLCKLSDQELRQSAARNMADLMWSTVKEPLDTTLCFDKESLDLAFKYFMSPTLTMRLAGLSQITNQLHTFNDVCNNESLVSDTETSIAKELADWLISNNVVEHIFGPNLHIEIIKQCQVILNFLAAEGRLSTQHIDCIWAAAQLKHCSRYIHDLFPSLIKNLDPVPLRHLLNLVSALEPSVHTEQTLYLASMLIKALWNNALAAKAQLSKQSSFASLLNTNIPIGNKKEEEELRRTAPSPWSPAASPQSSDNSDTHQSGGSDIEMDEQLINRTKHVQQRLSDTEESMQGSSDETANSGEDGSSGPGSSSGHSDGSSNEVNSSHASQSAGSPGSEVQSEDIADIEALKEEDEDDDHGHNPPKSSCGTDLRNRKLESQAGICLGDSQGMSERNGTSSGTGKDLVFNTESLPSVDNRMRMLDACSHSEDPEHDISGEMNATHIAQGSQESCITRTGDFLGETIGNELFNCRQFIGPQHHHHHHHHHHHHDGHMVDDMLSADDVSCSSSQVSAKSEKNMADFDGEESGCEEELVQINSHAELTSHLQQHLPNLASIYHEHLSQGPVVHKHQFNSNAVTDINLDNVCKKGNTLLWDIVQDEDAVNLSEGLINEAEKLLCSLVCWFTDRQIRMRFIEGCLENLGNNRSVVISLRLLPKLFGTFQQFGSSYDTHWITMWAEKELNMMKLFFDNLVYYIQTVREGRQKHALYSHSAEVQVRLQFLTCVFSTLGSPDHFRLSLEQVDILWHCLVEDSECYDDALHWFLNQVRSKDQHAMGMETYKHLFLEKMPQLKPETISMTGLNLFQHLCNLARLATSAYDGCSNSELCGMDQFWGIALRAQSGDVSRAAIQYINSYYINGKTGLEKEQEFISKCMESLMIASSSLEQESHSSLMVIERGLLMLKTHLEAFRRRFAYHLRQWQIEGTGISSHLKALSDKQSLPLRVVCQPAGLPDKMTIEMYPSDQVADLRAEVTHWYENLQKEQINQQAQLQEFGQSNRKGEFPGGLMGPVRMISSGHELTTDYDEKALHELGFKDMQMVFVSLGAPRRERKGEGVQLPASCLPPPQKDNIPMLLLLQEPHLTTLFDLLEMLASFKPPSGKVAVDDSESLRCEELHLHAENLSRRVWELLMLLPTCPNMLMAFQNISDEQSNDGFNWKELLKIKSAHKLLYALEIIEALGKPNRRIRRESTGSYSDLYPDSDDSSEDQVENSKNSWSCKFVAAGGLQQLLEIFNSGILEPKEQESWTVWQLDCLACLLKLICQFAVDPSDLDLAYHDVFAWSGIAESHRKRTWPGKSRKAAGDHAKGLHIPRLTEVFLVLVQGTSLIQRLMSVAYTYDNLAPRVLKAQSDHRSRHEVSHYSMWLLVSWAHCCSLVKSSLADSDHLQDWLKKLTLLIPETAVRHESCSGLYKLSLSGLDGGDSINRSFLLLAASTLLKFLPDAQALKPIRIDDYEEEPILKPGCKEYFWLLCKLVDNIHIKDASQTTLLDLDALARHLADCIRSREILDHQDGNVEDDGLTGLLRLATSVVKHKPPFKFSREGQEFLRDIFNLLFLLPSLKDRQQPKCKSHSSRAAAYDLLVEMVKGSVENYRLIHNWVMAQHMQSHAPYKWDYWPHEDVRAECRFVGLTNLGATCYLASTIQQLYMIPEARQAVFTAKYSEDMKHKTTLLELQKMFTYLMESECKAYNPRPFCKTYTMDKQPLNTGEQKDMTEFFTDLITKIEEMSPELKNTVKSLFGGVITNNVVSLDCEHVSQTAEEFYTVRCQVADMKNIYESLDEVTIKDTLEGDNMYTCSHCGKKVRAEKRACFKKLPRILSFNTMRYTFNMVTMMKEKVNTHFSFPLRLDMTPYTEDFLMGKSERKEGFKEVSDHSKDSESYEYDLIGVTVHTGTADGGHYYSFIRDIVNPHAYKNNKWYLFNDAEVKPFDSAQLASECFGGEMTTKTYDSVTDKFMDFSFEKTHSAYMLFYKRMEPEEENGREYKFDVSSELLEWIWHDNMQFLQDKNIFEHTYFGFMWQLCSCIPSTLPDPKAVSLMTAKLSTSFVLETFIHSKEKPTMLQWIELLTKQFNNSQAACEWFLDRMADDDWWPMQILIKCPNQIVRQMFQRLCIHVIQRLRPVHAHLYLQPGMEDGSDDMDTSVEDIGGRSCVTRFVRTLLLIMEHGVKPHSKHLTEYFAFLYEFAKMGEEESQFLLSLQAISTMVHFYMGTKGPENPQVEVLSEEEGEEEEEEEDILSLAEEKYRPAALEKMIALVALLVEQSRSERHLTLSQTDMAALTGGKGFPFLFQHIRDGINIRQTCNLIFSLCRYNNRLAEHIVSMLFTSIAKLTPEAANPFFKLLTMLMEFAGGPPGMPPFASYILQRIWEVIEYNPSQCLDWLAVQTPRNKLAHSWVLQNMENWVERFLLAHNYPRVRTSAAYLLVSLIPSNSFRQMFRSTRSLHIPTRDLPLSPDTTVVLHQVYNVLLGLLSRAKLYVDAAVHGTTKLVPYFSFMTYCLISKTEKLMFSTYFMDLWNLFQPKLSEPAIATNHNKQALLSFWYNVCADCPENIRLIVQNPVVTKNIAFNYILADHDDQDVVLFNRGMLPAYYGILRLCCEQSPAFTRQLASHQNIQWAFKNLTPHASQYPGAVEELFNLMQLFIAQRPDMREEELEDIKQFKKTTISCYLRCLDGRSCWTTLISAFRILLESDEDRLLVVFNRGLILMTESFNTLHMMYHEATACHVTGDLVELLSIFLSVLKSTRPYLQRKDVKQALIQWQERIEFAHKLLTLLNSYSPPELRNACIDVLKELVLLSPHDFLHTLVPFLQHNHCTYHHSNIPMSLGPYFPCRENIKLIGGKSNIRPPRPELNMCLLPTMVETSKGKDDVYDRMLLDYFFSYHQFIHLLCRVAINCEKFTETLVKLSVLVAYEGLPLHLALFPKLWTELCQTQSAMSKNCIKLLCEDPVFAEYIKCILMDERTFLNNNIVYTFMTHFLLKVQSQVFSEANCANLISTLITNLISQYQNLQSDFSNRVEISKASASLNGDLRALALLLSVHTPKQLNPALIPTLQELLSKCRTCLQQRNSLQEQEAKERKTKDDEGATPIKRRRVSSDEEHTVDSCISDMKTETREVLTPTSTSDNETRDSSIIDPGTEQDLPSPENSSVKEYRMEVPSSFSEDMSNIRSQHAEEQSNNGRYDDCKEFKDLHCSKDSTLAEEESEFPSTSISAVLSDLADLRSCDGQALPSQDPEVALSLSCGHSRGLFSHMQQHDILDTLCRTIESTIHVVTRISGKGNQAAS

Cc1cc(CC(C)NC(=O)CCl)n[nH]1 (stereo not given)
inactive: USP34 -0.00217 | USP36 -0.0115 | USP38 -0.279 | USP39 -0.196 | USP4 -0.0597
